The values that follow come from PubChem BioAssay.

The source made the active and inactive calls. Unless noted, the rule behind the calls is not given here.

The nature of experiment [1]: resazurin metabolic signal in HepG2 cells – cell-based, resazurin fluorescence, 24 h, PK04 Diversity Set, profiling panel (AID 1172). Conditions: HepG2 viability, higher = more signal. Background: Alamar Blue is a resazurin reagent that responds to reducing activity.
The nature of experiment [2]: budding yeast growth changes without added modifier – OD600, strain BY4716, 24 h, basal condition, primary screen (AID 1173). Conditions: S. cerevisiae BY4716 growth, OD600, 24 h; higher = more signal, called active from +8 up or from −8 down.
Experiment [3] can be described thus: viability profiling in MM1S myeloma cells – cell-based, resazurin fluorescence, basal, 24 h, PK04 Diversity Set, profiling panel (AID 1174).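 Note: MM1S multiple myeloma cell line.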 The settings on record: higher = more signal, called active from +8 up or from −8 down.
Experiment [4] deals with Dihydroorotate dehydrogenase (quinone), mitochondrial (Plasmodium falciparum (isolate 3D7)) (UniProt Q08210). Nature of the experiment: inhibition of P. falciparum DHODH – biochemical, C-terminal His tag, absorbance 600 nm, primary screen (AID 1175).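 Note: recombinant parasite enzyme with a five histidine tag at its C terminus.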 Conditions: PfDHODH enzyme, DCIP absorbance 600 nm; higher = more signal, called active from +8 up or from −8 down.
Chain of Dihydroorotate dehydrogenase (quinone), mitochondrial (Plasmodium falciparum (isolate 3D7)) (Q08210 whole entry, looked up): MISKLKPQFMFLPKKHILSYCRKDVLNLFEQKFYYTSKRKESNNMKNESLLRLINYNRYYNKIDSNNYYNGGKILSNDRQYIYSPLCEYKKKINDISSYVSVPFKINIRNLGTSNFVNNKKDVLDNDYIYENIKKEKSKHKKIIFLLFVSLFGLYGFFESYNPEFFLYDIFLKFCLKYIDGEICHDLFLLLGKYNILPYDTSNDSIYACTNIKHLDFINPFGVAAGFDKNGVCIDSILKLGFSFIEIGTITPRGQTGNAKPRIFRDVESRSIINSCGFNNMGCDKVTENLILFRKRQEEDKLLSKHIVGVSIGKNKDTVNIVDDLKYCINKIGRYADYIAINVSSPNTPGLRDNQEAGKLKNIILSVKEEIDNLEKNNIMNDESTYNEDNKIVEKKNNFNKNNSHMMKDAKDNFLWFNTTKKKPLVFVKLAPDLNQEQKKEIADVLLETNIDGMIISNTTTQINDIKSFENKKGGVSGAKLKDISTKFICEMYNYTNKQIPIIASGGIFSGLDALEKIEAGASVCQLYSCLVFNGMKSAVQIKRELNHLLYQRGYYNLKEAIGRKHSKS
The nature of experiment [5]: inhibition of PAO1 biofilm formation – strain PAO1, LB-PBS medium, absorbance 600 nm, primary screen (AID 1176). Conditions: P. aeruginosa PAO1 growth/biofilm, A600, 12 h; higher = more signal.
The nature of experiment [6]: growth modulation of vineyard yeast isolate – strain RM11-1a, OD600, basal, 24 h, primary screen (AID 1177).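 Note: cultures grown under basal conditions with no added stressor.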 The settings on record: S. cerevisiae RM11-1a growth, OD600, 24 h; higher = more signal, called active from +8 up or from −8 down.
Experiment [7] is described as follows: growth of efflux-deficient E. coli DRC39 – strain DRC39, OD650, 24 h, E. coli filamentation inducers, primary screen (AID 1178).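 Note: growth measured as culture turbidity by optical density at 650 nm.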 The settings on record: E. coli DRC39 acrAB, higher = more signal, called active from +8 up or from −8 down.
Experiment [8] in a line: growth of efflux-deficient E. coli DRC39 – strain DRC39, OD650, 48 h, E. coli filamentation inducers, primary screen (AID 1179).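 Note: screen aims at cell division blockers that make cells filament.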 Conditions: E. coli DRC39 delta-acrAB growth, higher = more signal, called active from +8 up or from −8 down.
Experiment [9] is described as follows: viability profiling in RPMI8226 myeloma cells – cell-based, resazurin fluorescence, basal, 24 h, PK04 Diversity Set, profiling panel (AID 1180).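 Note: RPMI8826 multiple myeloma cell line at 5000 cells per well.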 Conditions: higher = more signal.
The target of experiment [10] is E3 ubiquitin-protein ligase XIAP (Homo sapiens) (UniProt P98170). The experiment can be described thus: small molecules binding XIAP protein – biophysical, small-molecule microarray, fluorescence 635 nm, primary screen (AID 1181).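 Note: score merges 667 nm emission and signal to noise over triplicate slides.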 The settings on record: higher = more signal.
Chain of E3 ubiquitin-protein ligase XIAP (Homo sapiens) (P98170 whole entry, looked up, the tested form may be a part): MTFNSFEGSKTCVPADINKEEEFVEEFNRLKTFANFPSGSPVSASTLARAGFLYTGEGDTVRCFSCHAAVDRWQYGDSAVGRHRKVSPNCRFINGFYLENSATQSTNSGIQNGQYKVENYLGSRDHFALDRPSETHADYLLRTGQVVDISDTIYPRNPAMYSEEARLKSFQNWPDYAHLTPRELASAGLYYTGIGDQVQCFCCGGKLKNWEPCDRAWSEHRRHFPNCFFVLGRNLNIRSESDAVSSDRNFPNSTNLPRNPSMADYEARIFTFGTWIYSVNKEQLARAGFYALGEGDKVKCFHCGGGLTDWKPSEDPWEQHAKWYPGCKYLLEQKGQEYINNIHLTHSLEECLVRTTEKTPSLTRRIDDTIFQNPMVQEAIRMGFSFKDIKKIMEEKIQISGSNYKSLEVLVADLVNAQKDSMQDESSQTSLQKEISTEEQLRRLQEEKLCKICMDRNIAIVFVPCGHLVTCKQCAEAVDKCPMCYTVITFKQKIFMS
The subject of experiment [11] is XIP peptide (Xip251-270) binding. Nature of the experiment: XIP fragment 251-270 binding compounds – biochemical, small-molecule microarray, fluorescence 635/667 nm, 0.1 µg/mL protein, primary screen (AID 1182). Conditions: fluorescent protein binding, 635 nm, higher = more signal, called active from +8 up or from −8 down.
Experiment [12] concerns XIP peptide (Xip251-270). The experiment can be described thus: compounds binding XIP fragment 251-270 – biochemical, small-molecule microarray, fluorescence 635/667 nm, 0.5 µg/mL protein, primary screen (AID 1183). The settings on record: fluorescence 635 nm, higher = more signal.
Experiment [13] in a line: blood-stage malaria parasite viability loss – strain 3D7, DAPI fluorescence, 100 nL, primary screen (AID 1184).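 Note: parasites grown inside human red blood cells in medium with human serum.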 The settings on record: P. falciparum 3D7 growth, 3 d, higher = more signal.
The target in experiment [14] is Homeobox protein Hox-A13 (Mus musculus) (UniProt Q62424). Nature of the experiment: disruptors of Hoxa13 oligonucleotide interaction – biochemical, fluorescence polarization, labeled oligonucleotide, primary screen (AID 1185). Conditions: Hoxa13:DNA binding, 15 min, higher = more signal, called active from +8 up or from −8 down. Background: In fluorescence polarisation assays a small probe gives low polarisation when free and higher when bound to something large.
Chain of Homeobox protein Hox-A13 (Mus musculus) (Q62424 whole entry, looked up): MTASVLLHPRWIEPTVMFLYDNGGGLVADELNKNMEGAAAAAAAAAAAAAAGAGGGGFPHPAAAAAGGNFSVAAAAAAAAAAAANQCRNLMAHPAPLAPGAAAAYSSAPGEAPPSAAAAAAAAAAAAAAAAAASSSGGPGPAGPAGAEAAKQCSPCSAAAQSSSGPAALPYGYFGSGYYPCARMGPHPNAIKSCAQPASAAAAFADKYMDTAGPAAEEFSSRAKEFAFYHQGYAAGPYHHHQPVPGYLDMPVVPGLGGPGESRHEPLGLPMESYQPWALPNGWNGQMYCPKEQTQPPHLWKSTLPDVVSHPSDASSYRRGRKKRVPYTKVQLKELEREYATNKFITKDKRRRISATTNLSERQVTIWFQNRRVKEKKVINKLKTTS

A short description of experiment [15]: blockers of DNA damage checkpoint Chk1 activation – imaging, HeLa, hydroxyurea, phospho-Chk1 antibody, percent positive cells, primary screen (AID 1186). The settings on record: hydroxyurea-induced phospho-Chk1 immunofluorescence imaging, higher = more signal.
The nature of experiment [16]: blockers of DNA damage checkpoint Chk1 activation – imaging, HeLa, hydroxyurea, phospho-Chk1 nuclear intensity, primary screen (AID 1187). The settings on record: hydroxyurea-induced phospho-Chk1 immunofluorescence imaging, higher = more signal.

As to `CCCNC(=O)[C@@H]1c2ccccc2C(=O)N(Cc2ccc(OC(F)(F)F)cc2)[C@H]1c1ccc(CO)cc1`, the z-score is 0.266 in experiment [1]; 0.0357 (inactive) in experiment [2]; 0.186 (inactive) in experiment [3]; -0.217 (inactive) in [5]; 0.532 (inactive) in experiment [6]; 0.659 (inactive) in [7]. Moreover, the z-score in experiment [8] is 1.34 (inactive); in experiment [9] it was 0.584; in [13], -0.997; in experiment [14], -3 (inactive); in experiment [15], -0.615 (inactive); in experiment [16], -0.366 (inactive). Besides, the composite z-score was -0.966 (inactive) in [4], 0.155 in [10], 0.688 (inactive) in experiment [11] and 0.835 in experiment [12].

In the case of `CC(C)C(O)C1C=CC2C(=O)N(c3ccccc3)C(=O)C2N1Nc1ccccc1` (stereo not given), the z-score in [1] was -0.196; in experiment [2] it was -2.05 (inactive); in experiment [3] it was -0.302 (inactive); in [5], 0.835 (inactive); in experiment [6], 0.334 (inactive); in experiment [7], 0.562 (inactive). The z-score in experiment [8] was 0.376 (inactive); in experiment [9], -0.825; in experiment [13], -0.752; in experiment [14], -4.18 (inactive); in experiment [15], 0.436 (inactive); in experiment [16], 0.581 (inactive). Also, the composite z-score is -0.85 (inactive) in experiment [4], 0.123 in experiment [10], 1.33 (inactive) in experiment [11] and 0.852 in experiment [12].

On to `O=C1C2C=CC(C(O)C3CC=CCC3)N(Nc3ccccc3)C2C(=O)N1c1ccccc1` (stereo not given), for which the z-score is -0.868 in experiment [1]; -1.22 (inactive) in [2]; -1.57 (inactive) in experiment [3]; 1.18 (inactive) in experiment [5]; -0.197 (inactive) in experiment [6]; -0.572 (inactive) in [7]. Moreover, the z-score is -0.658 (inactive) in experiment [8]; -1.12 in experiment [9]; -0.653 in experiment [13]; -3.25 (inactive) in experiment [14]; 0.639 (inactive) in experiment [15]; 0.201 (inactive) in [16]. Moreover, the composite z-score in [4] was -0.558 (inactive); in experiment [10], 0.251; in experiment [11], 0.767 (inactive); in [12], 0.748.

In the case of `CN(C)c1ccc(C(O)C2C=CC3C(=O)NC(=O)C3N2Nc2ccccn2)cc1` (stereo not given), the z-score in experiment [1] was -0.8; in experiment [2], 1.03 (inactive); in experiment [3], -1.21 (inactive); in experiment [5] it was 0.503 (inactive); in experiment [6], 0.489 (inactive); in experiment [7], -0.738 (inactive). Besides, the z-score in experiment [8] was 0.0674 (inactive); in experiment [9] it was -1.79; in experiment [13], 0.597; in experiment [14], -2.26 (inactive); in experiment [15], 0.431 (inactive); in [16], 0.493 (inactive). Also, the composite z-score is 0.957 (inactive) in [4], 0.0726 in experiment [10], -0.181 (inactive) in experiment [11] and -0.0515 in experiment [12].

In the case of `C=CCNC(=O)[C@@H]1[C@H]2C(=O)O[C@H](c3ccccc3)[C@H](c3ccccc3)N2[C@H](c2ccc(O)cc2)[C@@]12C(=O)N(C(=O)OCCOC)c1ccc(C#CC3=CCCCC3)cc12`, the z-score is -0.411 in experiment [1]; 0.0346 (inactive) in [2]; -0.279 (inactive) in [3]; 1.26 (inactive) in [5]; 0.891 (inactive) in [6]; -0.713 (inactive) in [7]. Moreover, the z-score is -0.277 (inactive) in experiment [8]; -1.09 in experiment [9]; 0.608 in [13]; -0.465 (inactive) in [14]; -0.472 (inactive) in experiment [15]; -1.01 (inactive) in experiment [16]. Moreover, the composite z-score in [4] is 0.235 (inactive); in experiment [10], -0.0056; in experiment [11] it was 0.423 (inactive); in experiment [12] it was 0.672.

As to `COCC(=C=CC[C@H](O)c1ccc(OCCO)cc1)CCO`, the z-score is 0.996 in experiment [1]; -0.415 (inactive) in [2]; 0.654 (inactive) in experiment [3]; -0.0342 (inactive) in [5]; 0.137 (inactive) in [6]; 0.53 (inactive) in [7]. Moreover, the z-score in experiment [8] is 0.209 (inactive); in [9], 0.854; in experiment [13], -2.93; in [14], -3.28 (inactive); in experiment [15], -0.638 (inactive); in experiment [16], -0.571 (inactive). Further, the composite z-score in experiment [4] was -1.15 (inactive); in experiment [10] it was 0.102; in experiment [11], 0.407 (inactive); in [12] it was -0.252.

In the case of `COCCCNC(=O)[C@@H]1c2ccccc2C(=O)N(C(C)C)[C@H]1c1ccc(CO)cc1`, the z-score in experiment [1] was -0.388; in experiment [2] it was 0.214 (inactive); in experiment [3], 0.054 (inactive); in experiment [5], 0.168 (inactive); in [6], 1.03 (inactive); in experiment [7], 0.0099 (inactive). Moreover, the z-score was -0.525 (inactive) in [8]; -0.0303 in [9]; -0.324 in experiment [13]; -1.03 (inactive) in experiment [14]; -0.244 (inactive) in [15]; -0.504 (inactive) in experiment [16]. Besides, the composite z-score in [4] is 0.367 (inactive); in experiment [10] it was -0.127; in experiment [11], 0.147 (inactive); in [12], -0.0343.

Consider `C=CCN1Cc2ccccc2[C@@H]2OC(c3ccc(OCCCO)cc3)=N[C@]2(CC=C)C1=O`, for which the z-score was 0.151 in experiment [1]; -1.94 (inactive) in experiment [2]; 0.0504 (inactive) in [3]; 0.314 (inactive) in [5]; -0.0316 (inactive) in experiment [6]; 0.997 (inactive) in [7]. In addition, the z-score was 0.64 (inactive) in experiment [8]; -0.747 in [9]; -2.08 in [13]; -1.62 (inactive) in [14]; -0.675 (inactive) in experiment [15]; -1.39 (inactive) in [16]. Also, the composite z-score was -0.0817 (inactive) in [4], 0.247 in experiment [10], 0.887 (inactive) in experiment [11] and 0.794 in experiment [12].

Consider `COC(=O)[C@@H]1N=C(c2ccc(OCCCO)cc2)O[C@@H]1c1ccccc1`, for which the z-score in experiment [1] was 1.64; in [2] it was -2.99 (inactive); in experiment [3] it was 1.09 (inactive); in [5], -0.484 (inactive); in [6], -0.763 (inactive); in experiment [7], 0.714 (inactive). The z-score is 0.129 (inactive) in [8]; 1.5 in [9]; -0.641 in experiment [13]; -4.34 (inactive) in experiment [14]; -0.4 (inactive) in experiment [15]; -0.301 (inactive) in [16]. In addition, the composite z-score in experiment [4] was -0.103 (inactive); in [10] it was 0.761; in experiment [11], 0.178 (inactive); in experiment [12] it was 0.759.

In the case of `CCCCN1CC=CC23O[C@@H]4/C=C\CCCOC(=O)C4[C@H]2C(=O)N(CCO)[C@@H]3C1=O` (stereo not given in full), the z-score in [1] was -1.03; in experiment [2] it was 0.291 (inactive); in experiment [3] it was 0.294 (inactive); in experiment [5], -0.221 (inactive); in experiment [6], 0.507 (inactive); in experiment [7] it was -0.088 (inactive). The z-score in experiment [8] is -0.389 (inactive); in [9], 0.0725; in experiment [13], -1.09; in experiment [14] it was -5.46 (inactive); in experiment [15], -0.302 (inactive); in experiment [16], 0.214 (inactive). The composite z-score in [4] was 0.538 (inactive); in experiment [10], 0.0537; in experiment [11], 0.51 (inactive); in experiment [12], 0.157.
